In the library only some 11% were active in any assay of this set; here they are far more common.
NPR1 antag: Natriuretic polypeptide receptor (hNpr1) antagonism - Primary qHTS. Atrial natriuretic peptide receptor 1 (Homo sapiens), P16066. Potency, µM (highest dose often 46.3 µM), inactives show at the top dose activity change, negative = inhibition, most hits filed as inhibitors. HEK293 hNpr1 GloSensor cGMP, ANP-stimulated luminescence. 76,000 compounds, 1.6% hits; calls by dose curve; also: nearly all actives have a fitted effect of over 60% in size
Target sequence (P16066 whole entry, looked up): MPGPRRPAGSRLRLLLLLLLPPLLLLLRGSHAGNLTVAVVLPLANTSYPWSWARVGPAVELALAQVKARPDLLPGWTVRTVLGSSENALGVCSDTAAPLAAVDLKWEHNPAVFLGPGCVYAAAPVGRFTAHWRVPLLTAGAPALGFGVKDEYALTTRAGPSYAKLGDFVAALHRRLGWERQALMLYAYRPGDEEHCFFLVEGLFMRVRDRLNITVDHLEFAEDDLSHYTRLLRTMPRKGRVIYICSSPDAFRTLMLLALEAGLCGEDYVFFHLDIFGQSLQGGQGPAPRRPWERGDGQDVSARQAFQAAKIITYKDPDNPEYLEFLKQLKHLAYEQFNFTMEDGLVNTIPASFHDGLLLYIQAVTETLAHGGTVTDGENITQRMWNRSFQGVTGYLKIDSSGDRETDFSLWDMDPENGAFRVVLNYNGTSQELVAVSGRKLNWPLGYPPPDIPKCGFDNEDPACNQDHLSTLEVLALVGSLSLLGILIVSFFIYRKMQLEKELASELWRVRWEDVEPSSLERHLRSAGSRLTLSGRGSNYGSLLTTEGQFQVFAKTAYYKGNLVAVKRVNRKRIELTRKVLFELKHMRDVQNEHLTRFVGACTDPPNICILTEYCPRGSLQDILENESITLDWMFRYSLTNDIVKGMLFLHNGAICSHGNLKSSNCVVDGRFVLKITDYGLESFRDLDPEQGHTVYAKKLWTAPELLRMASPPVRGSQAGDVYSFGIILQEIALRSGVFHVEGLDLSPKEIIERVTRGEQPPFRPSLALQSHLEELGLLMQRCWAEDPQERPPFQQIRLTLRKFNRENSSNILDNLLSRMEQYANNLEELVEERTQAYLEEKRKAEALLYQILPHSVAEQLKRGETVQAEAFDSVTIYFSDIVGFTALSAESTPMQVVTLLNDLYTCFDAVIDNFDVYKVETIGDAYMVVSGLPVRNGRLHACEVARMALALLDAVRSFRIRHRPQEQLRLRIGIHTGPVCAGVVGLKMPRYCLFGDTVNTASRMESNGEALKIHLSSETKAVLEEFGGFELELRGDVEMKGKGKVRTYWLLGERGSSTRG
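HEK293 cells stably expressing human Npr1 and cGMP GloSensor pGS-40F, loaded 2 h with 2% GloSensor reagent, given compound 30 min at room temperature. Luminescence read before and 20 min after 0.1 nM hNppA.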
HEK293 tox: Cytotoxic Profiling in HEK 293 Cell Line of Diverse Libraries Using Quantitative High-Throughput Screening | HEK 293 viability, ATP luminescence (CellTiter-Glo), 48-72 h | Potency, µM (series often up to 115 µM), inactives show at the highest dose activity change, negative = cytotoxicity, actives largely listed as inhibitors | 94,000 compounds, 6.6% hits | AID 1345083, 2018; also: nearly all actives have a fitted effect of over 60% in size
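Read-out: CellTiter-Glo ATP luminescence. Cells: HEK 293, 250 cells/well. Exposure: 48 or 72 hr, 37 degree Celsius.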
NIH3T3 tox: Cytotoxic Profiling in NIH 3T3 Cell Line of Diverse Libraries Using Quantitative High-Throughput Screening; Potency, µM (top dose mostly 96.7 µM), for the others: at the highest dose activity change, negative = cytotoxicity, actives largely listed as inhibitors; NIH 3T3 viability, CellTiter-Glo ATP luminescence, 48-72 h; 94,000 compounds, 4.3% hits; also: nearly all actives have a fitted effect of over 55% in size
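Cytotoxicity was measured by CellTiter-Glo ATP luminescence after 48 or 72 h compound exposure at 37 °C. Mouse NIH 3T3 fibroblasts were seeded at 400 cells/well and dosed by 23 nL pin transfer.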
Luciferase inh: Firefly luciferase inhibition profiling of diverse chemical library using quantitative high-throughput screening; Luciferin 4-monooxygenase (Photinus pyralis), P08659; purified P. pyralis luciferase, luminescence, biochemical; Potency, µM (titrated, usually from 115 µM), hits mostly inhibitors; 76,000 compounds, 2.5% hits; AID 1347043, 2019; also: nearly all actives have a fitted effect of over 65% in size
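Purified P. pyralis luciferase (10nM final) in 50mM Tris acetate pH 7.5, 10mM Mg acetate, 0.01% Tween-20, 0.05% BSA with 10uM D-luciferin and 10uM ATP. Compounds titrated qHTS. Luminescence imaged on CCD.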
Numbers without * were called inactive; i = inactive; ? = inconclusive; · = not tested or not shown; ! = not active in a repeat; [ ] = another dose, or the depositor's remark. Unless noted, calls follow the shape of the dose curve; as a rule, active = well fitted curve in the direction sought with a large enough effect; inconclusive = small, poorly fitted or top-dose-only effect, or another doubt; inactive = no such curve, though single readings can be large; an effect the other way counts as inactive or inconclusive. % is scaled to controls: 0 for no effect and ±100 for the full control effect; potency is read from the fitted curve at half-maximal effect.

SMILES | NPR1 antag | HEK293 tox | NIH3T3 tox | Luciferase inh
COc1ccccc1-c1ccc(CN2CCCCC2C(=O)NCC(F)F)cc1 (stereo not drawn) | · | ? | 45µM*! | ·
CC(C)Oc1ccc(CN2CCC(CO)(Cc3ccccc3Cl)CC2)cc1CO | 0% | ? | 25µM* | i
c1cc(-c2cc(-c3cn[nH]c3)c3cncn3c2)cc(N2CCOCC2)c1 | -23%[70.6 µM] | ? | 25µM* | i
COCCNC(=O)C1CCc2sc(C(=O)N(C)C)cc2C1 (stereo not drawn) | 5% | -3% | i | i
CC1Oc2ccc(NC(=O)c3ccc(Cl)c(Cl)c3)cc2CN(Cc2ccccc2F)C1=O (stereo not drawn) | -18% | ? | ? | i
COc1cc2c(cc1OC)CN(C(=O)C[C@@H]1CCNC[C@@H]1Cc1cc(-c3ccccc3)on1)CC2 | 4% | 79µM* | ? | i
COc1cccc(CNC(=O)C2CCN(C(=O)c3ncn4c3COC(c3ccc(F)cc3)C4)CC2)c1 (stereo not drawn) | 1% | -10% | -6% | ?
COCC(=O)N1CCC(Oc2nccnc2N2CCc3ccccc32)C1 (stereo not drawn) | 0% | -1% | i | 35µM*
CN1Cc2ccc(C(=O)Nc3ccc4cn[nH]c4c3)cc2OCC1=O | -2%[70.6 µM] | -23%[172 µM] | ? | 32µM*
CCn1c(C)cc(C)c(C(=O)NCC2CCN(c3cnn(C)c(=O)c3)C2)c1=O (stereo not drawn) | 17% | i | 4% | i
O=C(c1ccccc1)N1CCC(n2cc(-c3nc(-c4ccccc4)no3)nn2)C1 (stereo not drawn) | 13µM* | ? | ? | ?
COC(=O)[C@@H]1Cc2ncn(Cc3ccc(OC)cc3)c2CN1CCCc1ccccc1 | -25%[70.6 µM] | ? | ? | i
Cc1noc2c(NC3CCC(O)CC3)cc(-c3ccc(Cl)cc3)nc12 (stereo not drawn) | 7%[70.6 µM] | 89µM* | 22µM* | i
Cc1ccc(C(=O)N2CCc3nc(C(C)C)nc(-c4ccc(Cl)cc4)c3CC2)cc1 | · | 79µM* | ? | ·
CCc1ccc(CNC(=O)c2nnn3cc(C)[nH]c(=O)c23)cc1 | -30% | -29% | 35µM* | i
C[C@H]1CCCN1C(=O)c1nnc(CNc2ccc(OC(F)(F)F)cc2)n1-c1ccccc1 | 0% | ? | -22% | i
COc1ccc(CNC(=O)C[C@@H]2CCNC[C@@H]2Cc2cc(-c3ccc(F)cc3)on2)cc1 | -6% | 79µM* | ? | i
COc1ccccc1Nc1ccnc(N2CCCC(C(=O)NC(C)C)C2)n1 (stereo not drawn) | · | ? | 45µM* | ·
CCOC(=O)C1(Cc2cccc(Cl)c2)CCCN(Cc2cnn(C)c2)C1 (stereo not drawn) | 4% | ? | -30% | i
CC(=O)Nc1ccc(CNC[C@H]2Cn3c(-c4ccc5c(c4)OCCO5)cnc3CO2)cc1 | -20%[70.6 µM] | -22%[172 µM] | -24%[174 µM] | i
CC1(C)[C@H](Cc2cc(CC3CCCCC3)on2)C[C@@H]1NC(=O)c1ccccc1 | ? | 32µM* | 56µM* | i
Cc1nnc(-c2cc(Nc3cccc(N(C)C)c3)ccn2)n1C1CCCCC1 | -6%[70.6 µM] | 89µM* | ? | i
COc1cccc(Nc2ncc3c(n2)C(C)(C(=O)NCCc2ccccn2)CC3)c1 (stereo not drawn) | -2%[70.6 µM] | 100µM* | ? | i
O=c1cc(-c2cccnc2)oc2c(-c3cn[nH]c3)nccc12 | 1%[70.6 µM] | -23%[230 µM] | 8.9µM* | i
Cn1ccc2c(C(=O)NCc3cccnc3)nc(-c3cccnc3)cc21 | -12%[70.6 µM] | -26%[172 µM] | 25µM* | i
SMILES | NPR1 antag | HEK293 tox | NIH3T3 tox | Luciferase inh
Cc1ccc(C(=O)N2CCC(CCC(=O)N3CCCCC3)CC2)cc1 | 2% | ? | -13% | 28µM*
COc1ccc2nc3n(c2c1)[C@@H](CNC(C)C)COC3 | 1%[70.6 µM] | -14%[230 µM] | 100µM* | i
CC(=O)N1CCC(C(=O)N2CCC(n3cc(-c4nc(-c5ccccc5)no4)nn3)CC2)CC1 | 0% | -19% | -3% | i
COc1ccc(Cl)cc1C(=O)N1CCC2(CC1)NC(=O)N(c1ccccc1Cl)N2 | ? | ? | ? | i
CCOCC1(C)COc2ccc(C(=O)Nc3cccc(N(C)C)c3)cc2N1 (stereo not drawn) | 0%[70.6 µM] | ? | ? | 63µM*
Cc1cc2cc(-c3c(C)noc3C)nc(Nc3ccc(F)cc3)c2o1 | -7%[70.6 µM] | ? | ? | i
O=S(=O)(c1ccccc1Cl)N1CC(c2nc(Cc3ccccc3)no2)C1 | -28% | ? | ? | i
Cc1cc(C)cc(NC(=O)N2CCCC(c3noc(COc4ccccc4)n3)C2)c1 (stereo not drawn) | -19% | ? | ? | ?
O=C(CCCc1ccccc1)N1CCC(C2CCNC2)CC1 (stereo not drawn) | 1% | -19% | 1% | 35µM*
CNC(=O)c1cc(C2CC2)nc2onc(C3CCN(C(=O)c4ccccc4C)CC3)c12 | · | -3% | -22% | ·
CC(C)CN(Cc1cccnc1)C1CN(C(=O)CC2CCCCC2)C1 | -16% | ? | 5.6µM* | i
Cc1noc(C)c1[S+](=O)([O-])NC1CCCN(Cc2ccc(-c3cncnc3)cc2)C1 (stereo not drawn) | · | ? | -21% | ·
CC1CCC(NC(=O)c2cc3n(n2)CC(c2ccc(Cl)cc2)OC3)CC1 (stereo not drawn) | -27% | ? | ? | i
COC(=O)c1ccc2nc(C[C@@H]3C[C@@H](C(C)C)[C@H](CNC(=O)c4ccccc4)C=C3C)[nH]c2c1 | -18% | ? | ? | i
CN(C)CCNC(=O)c1nc(-c2ccc(N3CCN(C)CC3)cc2)cc2c1ccn2C | -1%[70.6 µM] | ? | 7.9µM* | ?
CCc1ccc(N2CC(c3noc(C4(c5ccc(OC)cc5)CC4)n3)CC2=O)cc1 (stereo not drawn) | ? | 45µM* | ? | i
Cc1ccc(-n2nc(C)c([C@H]3C=C[C@@H](OC(=O)N[C@H](C)c4ccccc4)C3)c2C)cc1Cl | -19% | ? | ? | i
Cn1ccc2c(C(=O)NCCc3cnc[nH]3)nc(-c3cccc(CO)c3)cc21 | -9%[70.6 µM] | ? | ? | i
CNC(=O)Cn1nc(C2CCN(C(=O)c3cccs3)CC2)c2c1CCOC2 | 0% | -1% | i | i
Cc1cccc(-c2ccc3c(c2)C(=O)N2CC[C@H](NC(=O)C4CCCC4)[C@H]2C(=O)N3)c1C | -4%[70.6 µM] | ? | ? | i
CC(=O)N1CCC(Cc2ccc(C(=O)Nc3ccc(C)cc3)cc2)CC1 | 10µM* | ? | ? | ?
OCC1(CN2CCCC2)CCN(Cc2c(Cl)cccc2Cl)CC1 | 2% | ? | ? | i
